Among all 310,000 compounds or so, about 1,000 (0.32%) were called active. A selection follows. Potency and affinity values are given separately. Unmarked numbers belong to inactive results. The rule behind the calls is not given here.

A short description of the assay: Inhibition of PhoP regulon, Salmonella typhi GFP reporter cells, confirmation, 4 h (AID 1850).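 Note: 0% = induced wells with vehicle and 100% = uninduced wells.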 Conditions: Salmonella Typhi PhoP-promoter GFP reporter, fluorescence, at 50 µM, hits give high values.
Broadly, the inhibition is the relative decrease from the control value, in per cent. For `Cc1cc(C)n(CC(O)Cn2cnc3c2c(=O)n(C)c(=O)n3C)n1` (stereo unspecified), the inhibition is -7.83%.
As for `CCN(CC(=O)NCc1ccc(Cl)cc1)C(=O)CSc1cccc(C(F)(F)F)c1`, the inhibition was 5.75%.
The figure for `COc1ccc(C2=NN(CN3C(=O)C(=O)c4ccccc43)C(c3ccc(OC)cc3)C2)cc1` (stereo unspecified) is -8.46%; for `Cc1nc2c(C#N)cnn2c2c1CCN(Cc1ccccc1)N2C` it is 0.51%.
The figure for `Nc1cc(N2CCCCCC2)c2nonc2c1[N+](=O)[O-]` is -0.89%; for `Nc1ccc2nonc2c1[N+](=O)[O-]` it is -75.7%; for `COCCn1c(=S)[nH]c2cc(C(=O)NCCCN3CCOCC3)ccc2c1=O` it is -1.91%.
The figure for `O=C(NC1CCSC1=O)c1cccc(Cl)c1` (stereo unspecified) is 3.01%; for `CCN1/C(=C\C=C\C2=[N+](CC)c3ccccc3C2(C)C)C(C)(C)c2ccccc21` it is -46.5%; for `CN1/C(=C\C=O)C(C)(C)c2ccccc21` it is 1.84%.
On to `O=C(Nc1cc2c3c(c1)CC(=O)N3CCC2)c1cccc(F)c1`, for which the inhibition is 6.53%.
Take `O=C(c1ccc(F)cc1)c1ccc(N2CCCCC2)cc1`: the inhibition was -11.2%.
For `CN(CC(=O)Nc1ccc(S(N)(=O)=O)cc1)c1ccccc1`, the inhibition was 14.4%.
Turning to `CSc1ccccc1C(=O)Nc1cc(C)ccc1C`, the inhibition was 7.98%.
In the case of `Cc1ccccc1NC(=O)c1ccccc1O`, the inhibition is 4.26%.
Regarding `O=[N+]([O-])c1cccc(-c2cc3ccccc3[nH]2)c1`, the inhibition was -7.23%.
The figure for `O=C(N/N=C/c1cc2ccccc2[nH]1)c1ccccc1Cl` is 12.6%; for `COc1ccc(N(CC(=O)N2CCN(c3cc(C)ccc3C)CC2)S(=O)(=O)c2c(C)noc2C)cc1` it is 4.32%; for `CCC(C)NC(=O)C1c2ccccc2C(=O)N(c2ccc(OC)cc2)C1c1ccc(OC)cc1` (stereo unspecified) it is -3.48%.
Turning to `O=C(N/N=C/c1cc(Br)c(O)c(Br)c1O)c1cccnc1`, the inhibition was -12.7%.
Consider `Nc1nonc1-n1nnc(C(=O)N/N=C/c2c(Cl)cccc2Cl)c1CSC1=NCCS1`, for which the inhibition is -8.07%.
Under `Nc1nonc1-n1nnc(C(=O)N/N=C/c2ccc(Br)cc2)c1CSC1=NCCS1` stands 6.84%; under `O=C(N/N=C/c1ccccc1Cl)c1ccncc1`, -2.44%.
Consider `O=C(N/N=C/c1cc(Br)c(O)c(Br)c1)c1cccnc1`, for which the inhibition is 19.1%.
Under `O=C(N/N=C/c1cc2c(cc1Cl)OCO2)c1ccncc1` stands -3.87%.
With `O=C(N/N=C/c1ccc(O)cc1O)c1ccncc1`, the inhibition was 1.18%.
On to `O=C(N/N=C/c1cc2ccccc2nc1Cl)c1ccncc1`, for which the inhibition is -3.32%.
On to `COc1ccc(CNC(=O)CCNS(=O)(=O)c2ccc(Br)s2)cc1`, for which the inhibition is -1.05%.
As to `O=C(CN1C(=O)C2C3C=CC(C3)C2C1=O)Nc1nc(SCc2ccc(Cl)cc2)n[nH]1` (stereo unspecified), the inhibition is 3.67%.
The figure for `O=C(O)COCC(=O)NC1CCN(Cc2ccccc2)CC1` is -0.41%.
Turning to `CC(CN1CCCCC1)OC(=O)c1ccccc1F` (stereo unspecified), the inhibition is -3.63%.
Under `Cc1nn(C(C)C(=O)NC2CCC(C)CC2)c(=O)c2nn(-c3ccccc3)c(C)c12` (stereo unspecified) stands -5.27%; under `Cc1ccc(Cl)cc1NC(=O)C1CC(=O)Nc2ncnn21` (stereo unspecified), -13%; under `O=C(N/N=C/c1ccc(Cl)cc1Cl)c1ccncc1`, -12.1%.
With `CNC(=S)N/N=C/c1cc(Br)cc(Br)c1O`, the inhibition is 6.75%.
Under `O=C(N/N=C/c1ccccc1O)NC12CC3CC(CC(C3)C1)C2` stands 6.48%; under `O=C1NCCCC1C(=O)N/N=C/c1ccccc1O` (stereo unspecified), -6.72%.
The figure for `O=C(N/N=C/c1coc2ccc(Cl)cc2c1=O)c1ccncc1` is -3.86%.
Under `Nc1nonc1C(=O)N/N=C/c1ccc(Br)o1` stands -7.75%; under `O=C(C[n+]1ccccc1)N/N=C/c1cc(Br)cc(Br)c1O`, 1.91%; under `Nc1nonc1C(=O)N/N=C/c1cc2c(cc1Br)OCO2`, -18.8%.
As for `CCOC(=O)C1CCCCN1Cc1cccc(OC)c1OC` (stereo unspecified), the inhibition was -6.91%.
For `CCC(=O)NC(=S)Nc1ccc(NC(=O)c2ccco2)c(OC)c1`, the inhibition is -4.57%.
The figure for `Cc1cc(=O)c(C(=O)O)nn1-c1cccc(C(F)(F)F)c1` is 3.22%; for `Cc1[nH]n(-c2ccccc2)c(=O)c1/C=N/NC(=O)c1ccc(O)cc1O` it is 4.8%; for `Cc1ccc(C)c(CN2CCC(CNC(=O)CCc3nnc4ccc(N5CCCCC5)nn34)CC2)c1` it is -0.65%.
In the case of `O=C(CSc1nnc(CNC(=O)c2cccs2)o1)Nc1cccc(Cl)c1`, the inhibition is -8.62%.
As for `O=C(CC1SC(N2CCCC2)=NC1=O)Nc1ccc(C(=O)N2CCN(c3cccc(Cl)c3)CC2)cc1` (stereo unspecified), the inhibition is -3.88%.
The figure for `Cc1ccc(S(=O)(=O)N[C@@H](CO)C(=O)N[C@@H](Cc2ccc(O)cc2)C(=O)O)cc1` is 3.35%; for `Cc1ccc2c(c1)NC(=O)C(CC(=O)NCCCN1CCCCC1)O2` (stereo unspecified) it is -5.47%; for `COc1cc(Cl)c(C)cc1NC(=O)CCCN1C(=O)CCC1=O` it is -6.87%.
Under `CN1CCN(C(=O)c2ccc(CS(=O)Cc3ccc(Cl)cc3)o2)CC1` (stereo unspecified) stands -3.59%.
Regarding `COc1cccc(CNS(=O)(=O)c2ccc(S(=O)(=O)NC3CC3)cc2)c1`, the inhibition is 0.68%.
Under `CCCc1cc(=O)oc2c3c(cc(OCC(=O)N4CCC[C@H]4C(=O)O)c12)OC(C)(C)CC3` stands -1.72%.
As to `COc1ccc(CNC(=O)CSc2nnnn2-c2ccc(O)cc2)cc1`, the inhibition was 4.45%.
`Cc1ccc(CN2CCC(CNS(=O)(=O)c3ccc(-c4ccc(=O)[nH]n4)s3)CC2)cc1`: the inhibition is -17.1%.
The figure for `Cc1ccc(Nc2nc(N)nc(CSC(=S)N3CCN(c4ccccc4)CC3)n2)cc1` is 5.34%; for `COc1ccccc1NC(=O)Nc1ccc(CC#N)cc1` it is -23.3%.
`O=c1oc2ccccc2n1Cc1ccccc1F`: the inhibition was 0.75%.
`O=c1[nH]cc(NCCc2ccccc2)c(=O)[nH]1`: the inhibition was 2.68%.
Turning to `O=C(N/N=C/c1cccnc1)c1cccc(Cl)c1`, the inhibition was 41%.
As for `CC(=O)Nc1ccc(C(=O)N/N=C/c2cc(Br)cc(Br)c2O)cc1`, the inhibition is -13.1%.
Under `COc1c(Br)cc(Br)cc1/C=N/NC(=O)c1ccncc1` stands -12.1%; under `O=C(N/N=C/c1cc(Br)cc(Br)c1O)c1cccc(S(=O)(=O)N2CCOCC2)c1`, 17.9%; under `O=C(CNC(=O)c1ccncc1)N/N=C/c1cc(Br)ccc1O`, 14.9%.
In the case of `O=C(CP(=O)(c1ccccc1)c1ccccc1)N/N=C/c1cc(Br)cc(Br)c1O`, the inhibition was -0.96%.
As to `O=C(N/N=C/c1cc([N+](=O)[O-])ccc1O)c1ccncc1`, the inhibition is 12.7%.
Turning to `O=C(N/N=C/c1cc(Cl)ccc1O)c1ccc(Br)cc1`, the inhibition is -15.2%.
The figure for `COc1ccccc1C(=O)Nc1nnc(SCC(=O)Nc2ccc3c(c2)oc2ccccc23)s1` is -0.02%; for `COc1cc(/C=C2/NC(=O)NC2=O)ccc1OCC(=O)Nc1ccc(F)cc1` it is 1.58%; for `C=CCn1c(CSc2ccc(C)cc2)n[nH]c1=S` it is 2.92%.
The figure for `Cn1ncc(Cl)c1C(=O)N1CCN(c2ncccn2)CC1` is 10.1%; for `Cc1cccc(NC(=O)COC(=O)CCCC2=NS(=O)(=O)c3ccccc3N2)c1` it is -3.69%.
The figure for `C=C(C)CC1N(c2cccc(OC)c2)C(=O)C2C(C(=O)O)C3C=CC21O3` (stereo unspecified) is -1.1%; for `CCCCn1c(=O)[nH]c(=O)c2c1nc(-c1cc(Br)ccc1OC)n2C` it is 1.08%; for `O=C(CSC(=S)N1CCCC1)Nc1ncc(Cl)cc1Cl` it is -5.14%.
As to `CC(O)(CS(=O)(=O)Cc1ccccc1)C(=O)Nc1ccc(C(F)(F)F)cc1` (stereo unspecified), the inhibition was 9.99%.
Under `CCc1ccccc1NC(=O)COc1cccc(-n2cnnn2)c1` stands -5.08%.
The figure for `CC(C)OCCCNC(=O)c1ccc(NC(=O)C2=CSCCO2)cc1` is -8.42%; for `COc1ccc(S(=O)(=O)N2CCN(c3ncccn3)CC2)cc1[N+](=O)[O-]` it is -20.4%.
The figure for `Cc1ccc(Nc2cc(C)nn2-c2nc(C)cc(C)n2)cc1` is 5.85%; for `Cc1cc(C)n(-c2nc(O)cc(=O)[nH]2)n1` it is -1.88%.
For the molecule `Cc1cc(Nc2ccccc2)n(-c2nc3ccccc3[nH]2)n1`, the inhibition is -0.39%.
Regarding `Cc1cc(C)n(-c2nnc(C)c(=O)[nH]2)n1`, the inhibition is -0.21%.
The figure for `FC(F)(F)c1cccc(Oc2cc(C(F)(F)F)nc(-c3ccccn3)n2)c1` is 1.08%; for `CCOc1ccc(N2C(=O)C3ON(c4ccccc4)C(c4cccs4)C3C2=O)cc1` (stereo unspecified) it is 9.38%.
Take `CCCCC(=O)N1CCN(c2nc3ccc(F)cc3s2)CC1`: the inhibition was -7.63%.
The figure for `Nc1ccc2c(c1)C(=O)C(=O)c1ccccc1-2` is 6.22%.
The figure for `O=C1C(=O)c2ccc(-c3ccccc3)cc2-c2ccccc21` is 1.01%; for `Nc1ccc(Br)c2c1C(=O)c1ccccc1C2=O` it is -1.04%.
With `Cc1cc(C)cc(NC2=C(N)C(=O)c3ccccc3C2=O)c1`, the inhibition was -9.49%.
The figure for `COc1ccc(/C=C/C(=O)c2ccc(O)cc2)cc1CN1CCOCC1` is -8.66%; for `CC(=O)Oc1ccc2c(=O)oc(-c3ccccc3C)nc2c1` it is -4.89%.
Under `CN(C)CCOC1c2ccccc2C=Cc2ccccc21` stands 10.7%; under `O=C1N=C2SCCN2/C1=C\c1ccc(Cl)cc1`, 3.83%.
Under `O=C(NCc1nc(-c2ccccc2)no1)c1cccs1` stands -6.48%.

The values above are taken from PubChem BioAssay AID1850 (Southern Research Specialized Biocontainment Screening …, 2009).
